From PubChem BioAssay AID588473 (Sanford-Burnham Center for Chemical Genomics, 2011)
Out of some 350,000 compounds screened, about 1,600 (0.46%) were called active. Shown is part of a subset that was picked to be rich in actives. Unmarked numbers belong to inactive results.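 Rule for the calls: active = activation of at least 50%, plus an integration ratio under a set limit after plate pattern correction; inactive = the rest.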

Test system: CRF-binding protein / CRF receptor 2 complex (human)
Experiment: agonists of CRF-BP/CRF-R2 complex, primary screen, cell-based, HEK293, calcium dye fluorescence, uHTS (AID 588473);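 note: plate controls were neutral control wells without compound for no effect and CRF at EC100 for full effect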
Details: calcium dye fluorescence (FLIPR), at 13.2 µM, active compounds read high, percent of saturating CRF peptide response

Row | Compound | activation
1 | Cc1ccc(C(=O)N/C(=C/c2ccco2)C(=O)NCCc2c[nH]c3ccccc23)cc1C | -0.5%
2 | COc1cc(SC#N)ccc1N=Cc1c(C)[nH]n(-c2ccc(C)cc2)c1=O | -2.61%
3 | CC(C(=O)NC1CCS(=O)(=O)C1)N1C(=O)/C(=C/c2ccc(Cl)cc2)SC1=S (stereo unspecified) | 0.11%
4 | COC1=C/C(=C/c2c(N)n3nc(CC(=O)N4CCOCC4)sc3nc2=O)C=CC1=O | 9.37%
5 | NS(=O)(=O)c1ccc(-c2ccc(/C=C3\SC(=O)NC3=O)o2)cc1 | -4.11%
6 | Cc1cccc(C)c1N1CCN(S(=O)(=O)N2CCOCC2)CC1 | 16.7%
7 | CCCCCC(=O)NC(=S)NNC(=O)c1ccc([N+](=O)[O-])cc1 | 96.3% (active)
8 | COc1ccc([N+](=O)[O-])cc1NC(=O)CC1SC(=Nc2cccc(C)c2C)N(/N=C(\C)c2ccc(C)cc2)C1=O (stereo unspecified) | -0.05%
9 | CCn1cc(CN2CCN(CC(C)(C)C)C(CCO)C2)c2ccccc21 (stereo unspecified) | 4.34%
10 | O=C(CN1CCN(C2CCS(=O)(=O)C2)CC1)N1N=C(c2ccc(Cl)cc2)CC1c1ccco1 (stereo unspecified) | 0.41%
11 | Cc1ccc(S(=O)(=O)N2CCCCC2)cc1NC(=O)c1cccnc1 | 6.52%
12 | O=S(=O)(c1cccc(C(F)(F)F)c1)N1CCN(c2cnccn2)CC1 | -0.32%
13 | CCCCNC(=O)C(C)N(CCN(C)C)C(=O)CCCN1C(=O)NC(c2ccc(Cl)cc2)C(C(=O)OCc2ccccc2)=C1C (stereo unspecified) | -0.71%
14 | COc1cccc2cc(C(N)=O)/c(=N\NC(=O)c3ccccc3)oc12 | -2.1%
15 | CCOc1ccc(NC(=O)c2ccc(CSc3nnnn3C)cc2)cc1 | 1.79%
16 | Cc1cc(C(=O)COC(=O)C2CC2)c(C)n1-c1ccc(F)cc1 | -3.55%
17 | O=C1NC(Nc2nc3ccccc3s2)(C(F)(F)F)C(=O)N1C1CCCCC1 (stereo unspecified) | -0.92%
18 | NS(=O)(=O)c1ccc(NC(=O)COC(=O)c2c3c(nc4ccccc24)/C(=C\c2ccc4c(c2)OCO4)CCC3)cc1 | 0.53%
19 | N#C/C(=C\C1=C(N2CCOCC2)C(=C\c2ccccc2)/CC1)C(=O)Nc1ccccc1F | 10.9%
20 | CC/C(=N\O)C(C)(C)/[N+]([O-])=C/c1ccc(Br)cc1 | 0.05%
21 | CCCCN1C(=O)C(CC(=O)NCc2cccs2)CC(C(=O)N2CCOCC2)=C1C (stereo unspecified) | -1.86%

Row | Compound | activation
22 | CC(C)C(=O)NC(=S)Nc1ccccc1F | -2.1%
23 | O=C(OCCN=C1NS(=O)(=O)c2ccccc21)c1cccc([N+](=O)[O-])c1 | -1.89%
24 | CCOC(=O)c1nnn2c3ccccc3c(=O)n(C)c12 | 0.18%
25 | CC(C)(C)OC(=O)NCCCCCC(=O)N/N=C/c1coc2ccccc2c1=O | -5.17%
26 | CCOC(=O)CSC1=N/C(=C/c2ccc(-n3cncn3)cc2)C(=O)N1C(C)=O | 1.8%
27 | Cc1cccc(NC(=O)C(C)N2C(=O)C3C4CC(C(Br)C4Br)C3C2=O)c1 (stereo unspecified) | 73.2% (active)
28 | Cc1ccccc1NC(=S)NC(=O)Cc1ccc(Cl)cc1 | 46%
29 | Cc1ccc(CN(C)C[C@@H]2OCc3cnnn3CCCC(=O)N([C@@H](C)CO)C[C@H]2C)cc1 | 0.05%
30 | O=C(CCCN=C1NS(=O)(=O)c2ccccc21)OCC(=O)c1ccc(F)c(F)c1 | 62% (active)
31 | Oc1ccc(-c2nncn2-c2ccccc2)cc1 | 0.43%
32 | CCCNC(=O)c1ccc(N2CCC3(CC2)CC(c2ccc(Cl)cc2)=NO3)c([N+](=O)[O-])c1 | 0.95%
33 | COc1ccc(-c2[nH]ncc2CN(C)Cc2cc(C)[nH]n2)c(F)c1 | -4.41%
34 | COc1ccc(/C=C(\C#N)C(=O)OCC(=O)N(C)C2CCS(=O)(=O)C2)cc1 (stereo unspecified) | -0.47%
35 | CCCc1ccc(OCC(=O)NNC(=S)NC(=O)c2ccco2)cc1 | 60.1% (active)
36 | N#C/C(=C/c1ccc(N2CCCCC2)o1)C(=O)NCCc1c[nH]c2ccccc12 | 138% (active)
37 | C=C(C)CSc1nc(N)c2c3c(sc2n1)CCC3 | 155% (active)
38 | CN1C(=O)/C(=C\c2ccc(-c3ccccc3)o2)SC1=S | 177% (active)
39 | COCCCNC(=O)[C@H]1N2C(=O)c3ccccc3C2SC1(C)C (stereo partly specified) | 53.6% (active)
40 | CCN(CC)S(=O)(=O)c1ccc(Cl)c(C(=O)NC(C)C(c2cccs2)N2CCCC2)c1 (stereo unspecified) | 0.2%
41 | O=[N+]([O-])c1cc(S(=O)(=O)NCCc2ccccn2)ccc1Cl | 1.07%
